± gives the standard deviation.
test system: RAW-Dual (murine macrophage reporter line); assay: NF-kB reporter (SEAP) activity fold change vs agonist alone; higher = enhanced NF-kB activity; conditions: modulator concentration 10 µM; agonist: MPLA […]
Procedure, shortened: (§1)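 Compound reached 10 μM final in each well by pin transfer, onto RAW-Dual murine macrophage reporter cells seeded at 50 000 per well in 384-well plates. After 1 hour at 37 °C, the cells were stimulated overnight with a PRR agonist. SEAP in the supernatant was read with QUANTI-Blue at 620 nm absorbance for NF-κB, and Lucia luciferase was read with QUANTI-Luc luminescence for IRF. Each signal was turned into fold change against the mean agonist-only control on the same plate, and two replicate plates were averaged with propagated errors.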

Compound | NF-kB reporter
O=[N+]([O-])c1cc2c(cc1C=Nc1ccc(O)cc1)OCO2 | 1.27 ± 0.11
CCNC(=O)CCC/C=C\C[C@@H]1[C@@H](/C=C/C(O)CCc2ccccc2)[C@@H](O)C[C@@H]1O (stereo not given in full) | 0.953 ± 0.041
CCCS(=O)c1ccc2nc(NC(=O)OC)[nH]c2c1 (stereo not given) | 1.05 ± 0.037
C#CCN[C@@H]1CCc2ccccc21 [Prestw-1734] | 0.978 ± 0.026
CCOC(=O)c1ccccc1NC(=O)CN(c1cc(Cl)ccc1OC)S(C)(=O)=O | 0.897 ± 0.054
Cc1ccccc1C(=O)Nc1nc(C(C)(C)C)cs1 | 1.12 ± 0.11
CC(Cc1ccc(O)c(O)c1)(NN)C(=O)O (stereo not given) | 0.877 ± 0.083
O=C(NN=Cc1ccc([N+](=O)[O-])o1)c1ccc(O)cc1 | 1.62 ± 0.066
O=C(CC12CC3CC(CC(C3)C1)C2)N1CCCCC1 | 0.949 ± 0.056
COC(=O)C1=CN(CC2CCCO2)C=C(C(=O)OC)C1c1ccccc1Br (stereo not given) | 1.01 ± 0.11
CCN(CC)C(=S)SSC(=S)N(CC)CC | 2.07 ± 0.22
O=C(c1cc2cc(F)ccc2s1)N1CCc2ncncc2C1 | 0.898 ± 0.063
Cc1ccc(-n2ncnc2-c2ccccc2C)cc1Cl | 1.14 ± 0.11
COc1ccc(N(CC(=O)NCCSCc2ccccc2)S(C)(=O)=O)cc1Cl | 0.893 ± 0.068
COc1ccc(CNc2nc(N3CCC[C@H]3CO)ncc2C(=O)NCc2ncccn2)cc1Cl | 0.771 ± 0.043
O=C(Cc1ccccc1)NC(NC(=S)Nc1ccc(O)cc1)C(Cl)(Cl)Cl (stereo not given) | 1.06 ± 0.1
CC(C)Oc1ccc(C(=O)NC2CCN(c3ncnc4c3CCCC4)CC2)cn1 | 0.985 ± 0.031
COc1ccc(S(=O)(=O)NCc2ccnc(N3CCOCC3)n2)cc1Cl | 0.919 ± 0.1
CC(=O)OC(OC(C)=O)c1ccc([N+](=O)[O-])cc1 | 1 ± 0.035
CC(=O)C1=C(C)OC2(O)c3ccccc3C(=O)C12O (stereo not given) | 1.23 ± 0.13

Compound | NF-kB reporter
COc1ccc(NC(=O)CN(c2ccc(F)cc2)S(C)(=O)=O)c(OC)c1 | 1.05 ± 0.099
O=C(CCCN1C(=O)c2cccc3cccc(c23)C1=O)NCCO | 0.963 ± 0.025
CCc1ccc2oc(-c3ccc(NC(=O)c4ccc(C)c([N+](=O)[O-])c4)cc3)nc2c1 | 0.931 ± 0.089
COc1cccc2c1C(=O)c1c(O)c3c(c(O)c1C2=O)C[C@@](O)(C(=O)CO)C[C@@H]3O[C@H]1C[C@H](N)[C@@H](O)[C@H](C)O1.Cl | 0.0992 ± 0.0043
CC(NCCC(c1ccccc1)c1ccccc1)c1ccccc1.Cl (stereo not given) | 0.67 ± 0.075
CC(=O)Nc1nc(C2CC2)cc(-c2ccco2)c1C#N | 1.02 ± 0.08
Cc1ccc(N2C(=O)C(Cl)=C(Nc3cccc(C)c3C)C2=O)cc1Cl | 1.28 ± 0.053
CC(C)C(C(=O)Nc1ccc(F)cc1)N1C(=O)c2ccccc2C1=O (stereo not given) | 0.935 ± 0.077
CCOC(=O)N1CCN(C(=O)CSc2nnc(-c3cccc(Cl)c3)o2)CC1 | 0.974 ± 0.057
O=C(CCC(=O)NN=Cc1ccc(O)cc1)NN=Cc1ccc(O)cc1 | 0.947 ± 0.036
COC(=O)C1=CN(C2CC2)C=C(C(=O)OC)C1c1ccccc1Cl | 1.1 ± 0.052
O=C1NC(=O)[C@@H](c2cn3c4c(cccc24)CCC3)[C@@H]1c1c[nH]c2ccccc12 | 1.12 ± 0.13
CC1=NN(c2ccc(S(N)(=O)=O)cc2)C(=O)C1=Cc1ccc(N(C)C)cc1 | 0.947 ± 0.04
COc1ccc(N(CC(=O)Nc2ccccc2C(F)(F)F)S(C)(=O)=O)cc1 | 0.795 ± 0.17
COC(CNC(=O)CSc1ccc(F)cc1)c1ccc(C)s1 (stereo not given) | 1.05 ± 0.067
CCOC(=O)C1=C(C)NC2=C(C(=O)CC(C)(C)C2)C1c1ccccc1Br (stereo not given) | 0.934 ± 0.056
CC(C=CC1=C(C)CCCC1(C)C)=CC=CC(C)=CC(=O)O | 1.01 ± 0.1
COc1ccc2c(Cl)c(C(=O)N3CCc4ccccc4C3)sc2c1 | 1.81 ± 0.77
O=C(Oc1ccc(O)c(CO)c1)c1ccccc1 | 1.06 ± 0.086
O=c1ccc2cc(O)c(O)cc2o1 | 1.03 ± 0.16

test system: RAW-Dual (murine macrophage reporter line); assay: IRF reporter (Lucia luciferase) activity fold change vs agonist alone; higher = enhanced IRF activity; conditions: modulator concentration 10 µM; agonist: 3'3'-cGAMP 10 ug/mL
Procedure, shortened: as §1

Compound | IRF reporter
O=[N+]([O-])c1cc2c(cc1C=Nc1ccc(O)cc1)OCO2 | 0.443 ± 0.011
CCNC(=O)CCC/C=C\C[C@@H]1[C@@H](/C=C/C(O)CCc2ccccc2)[C@@H](O)C[C@@H]1O (stereo not given in full) | 0.994 ± 0.055
CCCS(=O)c1ccc2nc(NC(=O)OC)[nH]c2c1 (stereo not given) | 0.971 ± 0.058
C#CCN[C@@H]1CCc2ccccc21 [Prestw-1734] | 0.977 ± 0.037
CCOC(=O)c1ccccc1NC(=O)CN(c1cc(Cl)ccc1OC)S(C)(=O)=O | 1.02 ± 0.029
Cc1ccccc1C(=O)Nc1nc(C(C)(C)C)cs1 | 0.777 ± 0.047
CC(Cc1ccc(O)c(O)c1)(NN)C(=O)O (stereo not given) | 0.952 ± 0.03
O=C(NN=Cc1ccc([N+](=O)[O-])o1)c1ccc(O)cc1 | 0.956 ± 0.063
O=C(CC12CC3CC(CC(C3)C1)C2)N1CCCCC1 | 1.1 ± 0.037
COC(=O)C1=CN(CC2CCCO2)C=C(C(=O)OC)C1c1ccccc1Br (stereo not given) | 0.956 ± 0.032
CCN(CC)C(=S)SSC(=S)N(CC)CC | 2.71 ± 0.29
O=C(c1cc2cc(F)ccc2s1)N1CCc2ncncc2C1 | 0.927 ± 0.064
Cc1ccc(-n2ncnc2-c2ccccc2C)cc1Cl | 0.777 ± 0.052
COc1ccc(N(CC(=O)NCCSCc2ccccc2)S(C)(=O)=O)cc1Cl | 0.864 ± 0.12
COc1ccc(CNc2nc(N3CCC[C@H]3CO)ncc2C(=O)NCc2ncccn2)cc1Cl | 1.51 ± 0.23
O=C(Cc1ccccc1)NC(NC(=S)Nc1ccc(O)cc1)C(Cl)(Cl)Cl (stereo not given) | 0.935 ± 0.032
CC(C)Oc1ccc(C(=O)NC2CCN(c3ncnc4c3CCCC4)CC2)cn1 | 0.939 ± 0.055
COc1ccc(S(=O)(=O)NCc2ccnc(N3CCOCC3)n2)cc1Cl | 1.07 ± 0.06
CC(=O)OC(OC(C)=O)c1ccc([N+](=O)[O-])cc1 | 1 ± 0.17
CC(=O)C1=C(C)OC2(O)c3ccccc3C(=O)C12O (stereo not given) | 0.831 ± 0.029

Compound | IRF reporter
COc1ccc(NC(=O)CN(c2ccc(F)cc2)S(C)(=O)=O)c(OC)c1 | 0.921 ± 0.042
O=C(CCCN1C(=O)c2cccc3cccc(c23)C1=O)NCCO | 1 ± 0.072
CCc1ccc2oc(-c3ccc(NC(=O)c4ccc(C)c([N+](=O)[O-])c4)cc3)nc2c1 | 1 ± 0.025
COc1cccc2c1C(=O)c1c(O)c3c(c(O)c1C2=O)C[C@@](O)(C(=O)CO)C[C@@H]3O[C@H]1C[C@H](N)[C@@H](O)[C@H](C)O1.Cl | 0.0174 ± 0.0046
CC(NCCC(c1ccccc1)c1ccccc1)c1ccccc1.Cl (stereo not given) | 0.735 ± 0.058
CC(=O)Nc1nc(C2CC2)cc(-c2ccco2)c1C#N | 0.937 ± 0.026
Cc1ccc(N2C(=O)C(Cl)=C(Nc3cccc(C)c3C)C2=O)cc1Cl | 0.549 ± 0.063
CC(C)C(C(=O)Nc1ccc(F)cc1)N1C(=O)c2ccccc2C1=O (stereo not given) | 0.957 ± 0.033
CCOC(=O)N1CCN(C(=O)CSc2nnc(-c3cccc(Cl)c3)o2)CC1 | 0.769 ± 0.03
O=C(CCC(=O)NN=Cc1ccc(O)cc1)NN=Cc1ccc(O)cc1 | 0.973 ± 0.12
COC(=O)C1=CN(C2CC2)C=C(C(=O)OC)C1c1ccccc1Cl | 0.945 ± 0.11
O=C1NC(=O)[C@@H](c2cn3c4c(cccc24)CCC3)[C@@H]1c1c[nH]c2ccccc12 | 0.971 ± 0.058
CC1=NN(c2ccc(S(N)(=O)=O)cc2)C(=O)C1=Cc1ccc(N(C)C)cc1 | 0.794 ± 0.2
COc1ccc(N(CC(=O)Nc2ccccc2C(F)(F)F)S(C)(=O)=O)cc1 | 0.723 ± 0.074
COC(CNC(=O)CSc1ccc(F)cc1)c1ccc(C)s1 (stereo not given) | 0.898 ± 0.03
CCOC(=O)C1=C(C)NC2=C(C(=O)CC(C)(C)C2)C1c1ccccc1Br (stereo not given) | 0.898 ± 0.022
CC(C=CC1=C(C)CCCC1(C)C)=CC=CC(C)=CC(=O)O | 0.568 ± 0.031
COc1ccc2c(Cl)c(C(=O)N3CCc4ccccc4C3)sc2c1 | 0.845 ± 0.05
O=C(Oc1ccc(O)c(CO)c1)c1ccccc1 | 0.637 ± 0.1
O=c1ccc2cc(O)c(O)cc2o1 | 0.736 ± 0.026

— the supplement of paper PMC10646978
